Compounds with a hit are over-represented: about 12% of the library has one in this group of screens.
HP1b binding inh: HP1-beta chromodomain-methylated histone interaction inhibition. P83916. AlphaScreen HP1-beta / biotin-H3K9me3 peptide binding. Potency, µM (series often up to 114 µM), usual class: inhibitors. 0.56% of 390,000 active. AID 540317; further: nearly all actives have a fitted effect of over 70% in size
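AlphaScreen: HP1-beta (50 nM) preformed 30 min with biotin-H3(1-18)K9me3 peptide (50 nM) in PBS pH 7.4, 0.01% Tween-20. Compound added for 30 min at RT, then streptavidin donor/nickel chelate acceptor beads (10 ug/mL) for 30 min.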
Sfp PPTase inh: Sfp phosphopantetheinyl transferase inhibition; Q9F4F7; Biochemical Sfp PPTase activity, qHTS; Potency, µM, usual class: inhibitors; 3.5% of 310,000 active; AID 1490;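 further: the enzyme is Sfp with the accession as filed and its product quenches rhodamine fluorescence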
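With Hepes-Na pH 7.6 buffer containing 10 mM MgCl2, Sfp (15 nM) modified BHQ-2-YbbR (12.5 uM) using rhodamine-CoA (5 uM). Two reads 30 minutes apart at 525/598 nm yielded each well's rate.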
BAZ2B block: BAZ2B (human) inhibition; AlphaScreen BAZ2B-H3K14Ac peptide displacement; Potency, µM (highest dose often 114 µM), most hits filed as inhibitors; 4.4% of 360,000 active; AID 504333; further: nearly all actives have a fitted effect of over 60% in size
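Inhibition is scored as reduced AlphaScreen emission. The BAZ2B/b-H3(5-23)K14Ac complex (50 nM each) in PBS pH 7.4, 0.01% Tween-20 meets compound (up to 110 uM) for 30 min at RT before bead addition.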
G9a inh-1: inhibitors of human histone lysine methyltransferase G9a; Q96KQ7; G9a H3K9 monomethylation, AlphaScreen, 2 h; Potency, µM (doses to about 102 µM), usual class: inhibitors; 8.8% of 350,000 active; further: nearly all actives have a fitted effect of over 75% in size
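Methyltransferase reactions run at room temperature for 2 h (20 nM enzyme, 500 nM biotin-H3K9 peptide, 20 uM SAM) after a 15 min compound preincubation; product detected by AlphaScreen beads and anti-H3K9me1 antibody.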
JMJD2A Tudor: blocks the human JMJD2A Tudor domain | AlphaScreen JMJD2A-Tudor / H3K4me3 peptide binding | Potency, µM (highest dose often 114 µM), actives largely listed as inhibitors | AID 504339 | O75164 | 4.4% of 390,000 active; further: nearly all actives have a fitted effect of over 50% in size
Target sequence (O75164 whole entry, looked up, the tested form may be a part): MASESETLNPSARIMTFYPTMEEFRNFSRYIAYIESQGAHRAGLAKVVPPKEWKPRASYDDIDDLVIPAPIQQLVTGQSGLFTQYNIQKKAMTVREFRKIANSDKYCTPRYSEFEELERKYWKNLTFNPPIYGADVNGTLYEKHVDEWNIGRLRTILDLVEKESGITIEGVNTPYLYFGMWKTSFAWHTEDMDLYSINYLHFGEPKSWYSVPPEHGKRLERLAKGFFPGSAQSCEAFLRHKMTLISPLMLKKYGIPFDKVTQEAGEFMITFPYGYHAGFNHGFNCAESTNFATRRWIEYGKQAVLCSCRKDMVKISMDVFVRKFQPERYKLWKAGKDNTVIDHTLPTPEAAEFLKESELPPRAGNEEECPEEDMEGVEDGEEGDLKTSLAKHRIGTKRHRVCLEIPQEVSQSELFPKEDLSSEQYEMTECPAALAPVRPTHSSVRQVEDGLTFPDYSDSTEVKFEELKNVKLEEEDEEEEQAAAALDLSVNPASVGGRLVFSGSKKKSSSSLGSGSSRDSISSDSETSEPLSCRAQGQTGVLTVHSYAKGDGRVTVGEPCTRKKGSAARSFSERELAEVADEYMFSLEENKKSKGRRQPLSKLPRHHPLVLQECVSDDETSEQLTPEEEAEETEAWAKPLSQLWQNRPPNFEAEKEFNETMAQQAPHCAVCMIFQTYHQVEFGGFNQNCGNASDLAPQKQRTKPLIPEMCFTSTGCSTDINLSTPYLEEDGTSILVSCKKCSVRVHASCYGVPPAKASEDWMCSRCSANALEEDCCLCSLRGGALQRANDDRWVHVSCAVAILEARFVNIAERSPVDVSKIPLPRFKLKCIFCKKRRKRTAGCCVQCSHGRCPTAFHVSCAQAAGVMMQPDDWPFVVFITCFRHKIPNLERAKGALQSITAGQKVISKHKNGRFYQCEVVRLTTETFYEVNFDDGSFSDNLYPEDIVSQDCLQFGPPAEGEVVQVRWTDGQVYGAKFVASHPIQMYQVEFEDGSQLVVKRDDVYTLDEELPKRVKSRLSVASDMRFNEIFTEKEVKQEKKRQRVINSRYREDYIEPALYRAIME
JMJD2E inh: confirmation of inhibitors of human JMJD2E demethylase | Recombinant JMJD2E, FDH-coupled NADH fluorescence (FDH is formaldehyde dehydrogenase) | shares compounds with JMJD2A Tudor | Potency, µM (titrated, usually from 56.8 µM), hits mostly inhibitors | 93% of 140 active | AID 2677
FDH counter: blocks Pseudomonas putida formaldehyde dehydrogenase, flagging JMJD2E artifacts. 10% of 140 active. AID 2680. Potency, µM (doses to about 56.7 µM), actives largely listed as inhibitors. FDH enzyme assay, NADH fluorescence kinetic. shares compounds with JMJD2A Tudor
G9a inh-2: inhibits human G9a histone lysine methyltransferase, hit confirmation; shares compounds with JMJD2A Tudor; G9a H3K9 monomethylation, AlphaScreen, 2 h; Potency, µM, hits mostly inhibitors; 89% of 370 active; AID 588344; further: nearly all actives have a fitted effect of over 65% in size
RGS4 inh: confirmation of human RGS4 inhibitors; shares compounds with JMJD2A Tudor; RGS4 GAP activity, Transcreener GDP fluorescence polarization; Potency, µM, most hits filed as inhibitors; 80% of 25 active; AID 602388
A number is an active result; n = inactive; u = inconclusive; x = no result given; [ ] = dose if it differs, or a comment. The call rests on the fitted dose curve; in most records, active means well fitted curve in the direction sought with a large enough effect; inconclusive means small, poorly fitted or top-dose-only effect, or another doubt; inactive means no such curve, though single readings can be large; an effect the other way counts as inactive or inconclusive.

SMILES | HP1b binding inh | Sfp PPTase inh | BAZ2B block | G9a inh-1 | JMJD2A Tudor | G9a inh-2 | others
OCCCCNc1cccc2ccccc12 | n | n | u | u | u | 5.6
Cc1cccc(NC(=O)CNC(=O)CSc2ncccn2)c1C | n | x | x | x | n | x
CCOC(=O)c1c(C)[nH]c(C(=O)OCc2ccccc2F)c1C | n | n | n | n | n | x
C=C(C)Cn1c(SCC(=O)c2ccccc2)nc2sc3c(c2c1=O)CCCC3 | n | x | n | n | n | x
Oc1ccc(NCc2ccc(OCc3ccccc3)cc2)cc1 | u | 56µM | 40µM | 7.9µM | 56µM | 1.3
Cc1c(C)n(Cc2ccccc2)c2ccc(C(=O)OCCN(C)C)cc12 | u | n | 22µM | u | 56µM | 32
CN[C@@H]1CC[C@H](c2ccc(Cl)c(Cl)c2)c2ccccc21 | n | n | n | u | n | x
COc1ccc(Cl)cc1NC(=O)c1c(NCc2cccs2)sc2c1CCCC2 | n | x | n | 1.4µM | u | 4.1
CCCNC(=O)c1ccc2c(=O)n3c(-c4ccc(C)cc4)csc3nc2c1 | n | u | 7.1µM | u | 22µM | 0.56
O=C(O)CCC/C=C\C[C@@H]1[C@@H](CC[C@@H](O)CCc2ccccc2)[C@H](O)C[C@@H]1O | x | n | x | x | x | x
O=C(CNC(=O)c1ccc(Br)o1)Nc1ccc(N2CCCCCC2)cc1 | n | x | u | 2.2µM | u | 1
CCN(CC)c1ccc(NC(=O)COC(=O)CCC(=O)c2ccc(F)cc2)cc1 | n | n | u | 1.6µM | n | 1.6
COc1ccc2c(c1)c(=O)c(S(=O)(=O)c1ccc(C)c(C)c1)cn2CC(=O)Nc1ccccc1 | n | x | n | n | n | x
CC(C)(C)C(=O)Nc1ccc(N2CCCC2)cc1 | n | n | u | u | n | 2.5
COc1ccc(C(=O)COC(=O)C2COc3ccccc3O2)cc1F (stereo unspecified) | n | x | x | x | n | x
Cc1cccc(OCc2nnc(SCC(=O)Nc3cccc(C(=O)N4CCOCC4)c3)o2)c1C | n | n | n | 2µM | n | 5
COc1ccc(N2CCN(c3nc4ccccc4nc3NS(=O)(=O)c3ccccc3)CC2)cc1 | u | n | 50µM | u | 50µM | 7.9
CCc1ccccc1NC1c2ccccc2C(=O)N1Cc1ccco1 (stereo unspecified) | n | n | n | u | n | x
O=S1(=O)N=C(Oc2cccc(C(F)(F)F)c2)c2ccccc21 | x | x | x | x | n | x
COc1ccc(NC(=O)c2c(NC(=O)c3cccc(C)c3)sc3c2CCCC3)cc1 | n | x | n | u | n | x
Cc1cccc(OCCCC(=O)Nc2ccc(N(C)C)cc2)c1 | n | n | u | 1.8µM | u | 0.89
CCOC(=O)c1cnc(NCc2ccc(Cl)cc2)c2ccccc12 | n | x | n | n | n | x
Clc1cccc(OCCN2CCN(CCOc3cccc(Cl)c3)CC2)c1 | n | n | u | u | u | x
CN(C)c1ccc(CNc2ccc3c(c2)ncn3C)cc1 | 20µM | n | 18µM | u | 18µM | 10
CCOC(=O)C1CCN(C(=O)Cc2cccc3ccccc23)CC1 | n | n | n | u | n | 18
SMILES | HP1b binding inh | Sfp PPTase inh | BAZ2B block | G9a inh-1 | JMJD2A Tudor | G9a inh-2 | others
CCOC(=O)N1CCc2c(sc(NCc3cccs3)c2C(=O)Nc2cc(Cl)ccc2OC)C1 | n | x | n | 1.1µM | u | 2.3
COC(=O)C(N)Cc1ccc(O)c(O)c1 (stereo unspecified) | n | n | n | u | n | x
Cc1cccc(N2CCN(C(=O)CS(=O)(=O)c3cccc4nsnc34)CC2C)c1 (stereo unspecified) | n | x | n | n | n | x
Oc1ccc(NCc2ccccc2OCc2ccccc2F)cc1 | u | u | 45µM | 3.2µM | 56µM | x | JMJD2E inh=20µM;FDH counter=u
CCOc1ccc(CNc2ccc3c(c2)nc(C)n3C)cc1 | n | n | n | 1.6µM | n | 6.3
COc1cc(NS(=O)(=O)c2ccc(NC(C)=O)cc2)nc(OC)n1 | n | n | n | n | n | x
CCOC(=O)N1CCc2c(sc(NCc3ccc(N(C)C)cc3)c2C(=O)Nc2ccc(OC)cc2)C1 | u | x | 22µM | 2.8µM | 14µM | 3.6
c1ccc(CN=C(NCc2ccccc2)NCc2ccccc2)cc1 | n | x | x | x | n | x
COc1ccc(N2CCC(CNC(=O)Nc3ccccc3)C2)cc1 (stereo unspecified) | 45µM | n | 50µM | u | 18µM | 1
COc1cccc(Nc2ncnc3sccc23)c1 | n | n | n | n | n | x
CCOC(=O)CCN1C(=O)[C@H]2[C@H]3[C@H](O)[C@H](O)C/C(=N/NC(=O)OCc4ccc(OC)cc4)[C@H]3CC[C@@H]2C1=O | x | n | x | x | x | x
COc1ccc(N(CC(=O)NC(C)c2ccccc2)S(=O)(=O)c2c(C)nn(C)c2C)cc1 (stereo unspecified) | n | x | x | n | n | x
CCOC(=O)CNC(=O)CSc1nnc(-c2ccccc2)n1Cc1ccco1 | n | 13µM | n | u | 45µM | 4.5
O=C(Sc1nnnn1C1CCCCC1)c1cccs1 | x | 35µM | u | u | x | 0.71
CN(C)c1ccc(NC(=O)Nc2cccc3ccccc23)cc1 | n | n | u | 2.8µM | n[11.4 µM] | 1.1
COc1cccc(OC)c1C(=O)N1CCN(Cc2ccccc2C(F)(F)F)CC1 | u | u | 20µM | u | 7.9µM | 4.5
CCOc1nc(NCCc2ccc(OC)c(OC)c2)nc(N2CCN(c3ccc(OC)cc3)CC2)n1 | n | n | n | u | n | 2
COc1ccc(OC)c(CN2CCN(C(=O)c3cccc4ccccc34)CC2)c1 | 22µM | n | 40µM | 2.5µM | 10µM | 22
CC(=O)Nc1ccc(N2CCCC2)cc1 | n | 40µM | n | u | n | 6.3
COc1cc(OC)c2ccc(=O)oc2c1C(CCN1CCCC(C)C1)c1ccc2c(c1)OCO2 (stereo unspecified) | n | n | n | n | n | x
CCn1c(CSc2nc3ccccc3s2)nnc1SCC(=O)c1ccc(O)c(O)c1 | n | n | 35µM | 0.79µM | 45µM | 1.4
Cc1csc(NC(=O)CSc2nc3sc(C)c(C)c3c(=O)[nH]2)n1 | u | 20µM | u | u | n | 0.89
O=C(c1ccc(S(=O)(=O)N2CCC(c3nc4ccccc4s3)CC2)cc1)N1CCCCC1 | n | x | x | x | n | x
COc1ccc(-n2nc(C(=O)N3CCN(c4cccc(C)c4C)CC3)c3c4ccccc4n(C)c3c2=O)cc1Cl | n | x | x | n | n | x
CC(C)CC(=O)NCC(c1ccc2c(c1)OCO2)N1CCN(c2ccccc2)CC1 (stereo unspecified) | n | x | n | n | n | x
Cc1ccc(NC(=O)CN(C)C(=O)COc2cccc3ccc(C)nc23)cc1 | n | x | x | x | n | x

Screens (PubChem)
